Measured values from the supplement of paper PMC10338343.
± gives the standard deviation. The full ranking holds about 5,500 sequences; the median of “pre-steady-state target cleavage rate” is about 0.1, and the highest 2% start at about 0.64. This is one part of a sample in which the highest values are shown more often than they occur.

What follows are sequences tested on MIWI (PIWIL1) piRISC loaded with piRNA #2 (30 nt) (assay: pre-steady-state target cleavage rate (min^-1); MIWI and MILI are mouse PIWI proteins and EfPiwi is from a freshwater sponge; tags in brackets are library labels; higher = faster piRNA-guided slicing of the target). Conditions: guide: piRNA #2 5'p-UUAGGUAACCCAGUAGAUCCAGAGGAAUUC; auxiliary factor: 500 nM mouse GTSF1.
In short: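 A transcribed, DNA-blocked target RNA library […] was incubated at 33 °C for 0–8 or 0–960 min with 1 nM active affinity-purified piRISC carrying one synthetic guide, in HEPES–potassium acetate buffer with or without 500 nM GTSF1 partner protein. Uncleaved targets were then sequenced and normalised to depth and to weakly complementary targets. Data from three trials were pooled, with k3 capped at 0.0001 min^-1, and a burst-and-steady-state fit yielded the pre-steady-state cleavage rate.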
With CUUUUCCUCUCGAUCUACUGGGUUUCCUAA the “pre-steady-state target cleavage rate” value was 0.509 ± 0.058.
In the case of CAAUACCUCUCGAUCUACUGGGUUACCUAA, the “pre-steady-state target cleavage rate” value is reported as 0.625 ± 0.056.
For GAAUACCUCAGGAUCUACUGGGUUACCUAA, the “pre-steady-state target cleavage rate” value was 0.421 ± 0.043.
CUAUUCCACUGGAUCUACUGGGUUACGUAA was tested, and the “pre-steady-state target cleavage rate” value was 0.481 ± 0.066.
In the case of CAAUUCCUCUGGAUCUCCUGGGUUACCUAA, the “pre-steady-state target cleavage rate” value is reported as 0.231 ± 0.051.
CUUAAGCUCAGGAUCUACAGGGUUACCUAA was tested, and the “pre-steady-state target cleavage rate” value was 0.081 ± 0.014.
For CAUUUCCACUGGAUCUACUGGGUUACCUAA, the “pre-steady-state target cleavage rate” value was 0.478 ± 0.058.
In the case of CUAUACCUCUGGUUCUACUGGGUUACCUAA, the “pre-steady-state target cleavage rate” value is reported as 0.696 ± 0.053.
With CUAUUCCACUGGAUCUACUCGGUUACCUAA the “pre-steady-state target cleavage rate” value was 0.0817 ± 0.018.
In the case of CUUAACCUCUCGAUCUACUGCGUUACCUAA, the “pre-steady-state target cleavage rate” value is reported as 0.614 ± 0.057.
In the case of CUUUUCCUCUCCAUCUACUGGGUUACCUAA, the “pre-steady-state target cleavage rate” value is reported as 0.554 ± 0.044.
In the case of CUAUUCCUCUGGAUCUACUGGGUUACAUAA, the “pre-steady-state target cleavage rate” value is reported as 0.739 ± 0.051.
“CAAUUCCUCUGGAUCUAGACCCAAUGGAUA [g14:g29:cont:t1A]” was tested, and the “pre-steady-state target cleavage rate” value was less than 0.0001.
For CUAUUCCUCACGAUCUACUGGGUUACCUAA, the “pre-steady-state target cleavage rate” value was 0.659 ± 0.042.
CAAUUCCUCUCGAUCUACUGGGUUACCAAA was tested, and the “pre-steady-state target cleavage rate” value was 0.904 ± 0.073.
For CUUAAGGAGACCUAGUUCUGGGAUACCUAA, the “pre-steady-state target cleavage rate” value was less than 0.0001.
With CAAUUCCUCUGGAUCUACUGGGUUACAUAA the “pre-steady-state target cleavage rate” value was 0.739 ± 0.053.
With CUAUUCCUCUGGAUCUACUGGGUUACCAUA the “pre-steady-state target cleavage rate” value was 0.413 ± 0.054.
For CUAUUCCUCUGGAUUUACUGGGUUACCUAA, the “pre-steady-state target cleavage rate” value was 0.529 ± 0.048.
For CAAUUCCUCUGGAUCUACUGGGUUUCCUUA, the “pre-steady-state target cleavage rate” value was 0.281 ± 0.067.
In the case of CUAUUCCUCUGGUUCUACUGGGUUACCUAA, the “pre-steady-state target cleavage rate” value is reported as 0.711 ± 0.043.
CUUAACCUCUGAAUCUACUGGGUUACCUAA was tested, and the “pre-steady-state target cleavage rate” value was 0.158 ± 0.019.
In the case of CUUAUCCUCUGGAACUACUGGGUUACCUUA, the “pre-steady-state target cleavage rate” value is reported as 0.254 ± 0.03.
With CUUUACCUCUCGAUCUACUGGGUUACCUAA the “pre-steady-state target cleavage rate” value was 0.47 ± 0.033.
For CAAUUCCUCUGGAUCUACUGGUGUUACCUAA, the “pre-steady-state target cleavage rate” value was 0.0066 ± 0.0037.
CAAUUCCUCGGAUCUACUGGGUUACCUAA was tested, and the “pre-steady-state target cleavage rate” value was 0.47 ± 0.087.
With CUAUUCCACUCGAUCUACUGGGUUACCUAA the “pre-steady-state target cleavage rate” value was 0.703 ± 0.037.
For CUUUUCCUCUGGAUCUACUGGGUUACGUUA, the “pre-steady-state target cleavage rate” value was 0.374 ± 0.044.
In the case of GAAUUCGUCUGGAUCUACUGGGUUAGCUAA, the “pre-steady-state target cleavage rate” value is reported as 0.293 ± 0.068.
CUUAAGGUCUGGUUCUAGUGGGUUACCUAA was tested, and the “pre-steady-state target cleavage rate” value was 0.0776 ± 0.014.
For CUUAUCCUCUGGAUCUACUGGUUACCUAA, the “pre-steady-state target cleavage rate” value was 0.0947 ± 0.024.
GAAUUCCUCAGGUUCUACUGGGUUACCUAA was tested, and the “pre-steady-state target cleavage rate” value was 0.539 ± 0.049.
With CUAUUCCUCUGGUUCUACUGGGUUACGUAA the “pre-steady-state target cleavage rate” value was 0.629 ± 0.059.
CUAUUCCUCUCCAUCUACUGGGUUACCUAA was tested, and the “pre-steady-state target cleavage rate” value was 0.647 ± 0.051.
For GAAUUCCUCUCGAUCUACUGGGUUACCAAA, the “pre-steady-state target cleavage rate” value was 0.564 ± 0.067.
With CUAUUCCUCUGGAUGUACUGGGUUACCUUA the “pre-steady-state target cleavage rate” value was 0.403 ± 0.043.
For CUUUUCCUCACGAUCUACUGGGUUACCUAA, the “pre-steady-state target cleavage rate” value was 0.635 ± 0.051.
CUAUACCUCUGCAUCUACUGGGUUACCUAA was tested, and the “pre-steady-state target cleavage rate” value was 0.439 ± 0.042.
For GAUUUCCUCUGGAUCUACUGGGUUACCUAA, the “pre-steady-state target cleavage rate” value was 0.183 ± 0.042.
CUUAUCCUCUGGAUAUACUGGGUUACCUAA was tested, and the “pre-steady-state target cleavage rate” value was 0.688 ± 0.052.
For CAAAUCCUCUGGUUCUACUGGGUUACCUAA, the “pre-steady-state target cleavage rate” value was 0.79 ± 0.044.
GAAUUCCUCUGGAUCUACUGGGUUUCCUAA was tested, and the “pre-steady-state target cleavage rate” value was 0.27 ± 0.047.
GAAUUCCUCUGCAUCUACUGGGUUACCUAA was tested, and the “pre-steady-state target cleavage rate” value was 0.421 ± 0.051.
With GAAUACCUCUGGAUCUACUGCGUUACCUAA the “pre-steady-state target cleavage rate” value was 0.456 ± 0.04.
With CUUAAGCUCUGGAACUACUCGGUUACCUAA the “pre-steady-state target cleavage rate” value was 0.0422 ± 0.011.
CUUAAGGACGGGAUCUACUGGGUUACCUAA was tested, and the “pre-steady-state target cleavage rate” value was 0.0681 ± 0.038.
CUUAACCUCUGGAUCUACUGGGUAAGCUAA was tested, and the “pre-steady-state target cleavage rate” value was 0.05 ± 0.0099.
With GAAUACCUCUGGAUCUACUGGGUAACCUAA the “pre-steady-state target cleavage rate” value was 0.168 ± 0.035.
With GAAUACCUCUGGAUCUACUGGGUUACGUAA the “pre-steady-state target cleavage rate” value was 0.609 ± 0.038.
